In PubChem BioAssay AID540308 (The Scripps Research Institute Molecular Screening Center, 2011):
Values joined by “and” are separate entries in the source; they are usually repeats but may differ in a detail not shown here. Identical values can stand only once. The campaign covered roughly 360,000 compounds. About 3,500 (0.97%) were called active.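 Rule for the calls: active = activation above a per-plate cutoff, the mean activation of sample wells on that plate plus 3 SD (cut at about 8% in these data); inactive = the rest.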 Only a selection was taken, and actives are over-represented in it overall. The source holds several records for some structures; these can differ, active in one and inactive in another.

What follows are molecules tested against Melanocortin receptor 4 (Homo sapiens) (UniProt P32245) (assay: activators of MC4R beta-arrestin recruitment – cell-based, luminescence, agonist arm of biased-ligand search, primary screen (AID 540308)). Conditions: U2OS MC4R beta-arrestin complementation, at 8.9 µM, stronger effect = higher value, percent of melanotan II response, DMSO zero.
Sequence of Melanocortin receptor 4 (Homo sapiens) (P32245 whole entry, looked up): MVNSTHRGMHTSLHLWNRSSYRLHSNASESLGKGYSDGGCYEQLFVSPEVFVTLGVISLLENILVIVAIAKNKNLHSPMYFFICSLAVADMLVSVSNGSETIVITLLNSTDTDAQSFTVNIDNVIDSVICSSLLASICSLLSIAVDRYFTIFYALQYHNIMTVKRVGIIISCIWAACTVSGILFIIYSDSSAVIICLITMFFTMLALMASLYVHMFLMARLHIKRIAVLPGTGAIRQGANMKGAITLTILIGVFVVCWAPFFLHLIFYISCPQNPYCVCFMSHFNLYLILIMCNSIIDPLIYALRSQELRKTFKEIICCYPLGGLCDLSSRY

| Compound | activation |
| --- | --- |
| COC(=O)c1c(C)[nH]c(C(=O)/C=C/c2ccc(Cl)cc2)c1C | 30.6% (active) |
| CCc1nc2ccc(C(=O)Nc3cccc(OC)c3)cn2c1N(CCC(C)C)CCN(C)C | 0.02% (inactive) |
| O=C(Nc1ccc2oc(-c3ccc4ccccc4c3)nc2c1)c1cccs1 | 14.3% (active) |
| CC1(C(=O)NS(=O)(=O)c2cccc(F)c2)CCN1C(=O)Cc1ccc(Cl)cc1Cl (stereo unspecified) | -2.74% (inactive) |
| COc1ccc(NC(=O)CN(C)C(=O)c2ccc(COc3ccccc3)o2)cc1 | -0.54% (inactive) |
| NC(c1csc(NC(=O)Nc2cccc(C(F)(F)F)c2)n1)C1CCCCC1 (stereo unspecified) | 6.14% (inactive) |
| Cc1ccc(S(=O)(=O)NCCC(=O)Nc2ccc(C)c(Cl)c2)cc1C | 10.6% (active) |
| COc1ccc(C(=O)OCC(=O)N2CC(=O)Nc3ccccc32)cc1Br | 0.65% (inactive) |
| CCOc1ccc(C(=O)Nc2ccc(S(=O)(=O)NCC3CCCO3)cc2)cc1OCC (stereo unspecified) | -3.73% (inactive) |
| CCNC(=O)C1(C)CCCN1C(=O)c1ccc(N(C)C)cc1 (stereo unspecified) | -0.82% (inactive) |
| COc1cc(NC(=O)c2ccc(-c3csc(C)n3)cc2)c(OC)cc1Cl | 9.13% (active) |
| Cc1nn2cc(-c3ccc(Cl)cc3)cnc2c1Br | 13.2% (active) |
| CS(=O)(=O)N1CCCCC1c1cc(C(=O)NCc2ccccc2)no1 (stereo unspecified) | 0.31% (inactive) |
| Clc1ccccc1Nc1nc(NCc2cccs2)nc2ccsc12 | 15.7% (active) |
| CCc1nc2c(OCCOc3ccc(F)cc3)cccn2c1N(C)C(=O)c1ccccc1F | 0.11% (inactive) |
| O=C(NCc1cccnc1)c1cc(C2CCCN(C(=O)CCCc3ccccc3)C2)on1 (stereo unspecified) | 0.26% (inactive) |
| CC1(C(=O)NS(=O)(=O)Cc2cccc(Cl)c2)CCN1C(=O)Cc1ccccc1 (stereo unspecified) | -0.92% (inactive) |
| CSc1ccc(/C=N\NC(=O)COc2ccc(Cl)cc2Br)cc1 | 36.4% (active) |
| CCc1ccc2c(c1)cc(CN(C(=S)Nc1ccccc1Cl)C1CC1)c1nnnn12 | 12.6% (active) |
| CC1(Oc2ccccc2-c2ccno2)CCN(Cc2ccc(-c3ccccc3)o2)C1 (stereo unspecified) | -0.57% (inactive) |
| Cc1ccc(C(NC(=O)C2CCN(CCOc3ccc(Cl)cc3Cl)CC2)c2ccccn2)cc1 (stereo unspecified) | 4.91% (inactive) |
| Cc1cccc(/C(N)=N/OC(=O)c2ccccc2Cl)c1 | -0.56% (inactive) |
| CC(=O)c1ccc(Nc2nc(C(N)c3ccccc3)cs2)cc1 (stereo unspecified) | 1.43% (inactive) |

| Compound | activation |
| --- | --- |
| O=C(Nc1ncc2c(n1)CC(c1ccco1)CC2=O)c1ccc(Cl)cc1 (stereo unspecified) | -1.23% (inactive) |
| COC(=O)Cn1nc(-c2ccccc2)c2cc(Cl)ccc21 | -2.4% (inactive) |
| COc1ccc(-c2ccc(C(=O)NCCN3CCOCC3)c3occc23)c(C)c1 | -2.32% (inactive) |
| CC1(C(=O)O)CCN1C(=O)/C=C/c1ccccc1 (stereo unspecified) | 0.27% (inactive) |
| CC(C)C(=O)Nc1c(C(=O)c2ccc(F)cc2)oc2ccccc12 | 1.16% (inactive) |
| COCc1cccc(-c2csc(C(O)c3ccc(F)cc3)n2)c1 (stereo unspecified) | -0.9% (inactive) |
| CCc1nnc(NC(=O)CSCc2cc(=O)n3cc(C)sc3n2)s1 | -1.4% (inactive) |
| O=C(NCCCN1CCCCC1)c1ccc2c(c1)NC(=O)C(N1CCOCC1)S2 (stereo unspecified) | -0.87% (inactive) |
| COC(=O)Cc1ccc(OC2(C)CCN(Cc3ccc4c(c3)OCCO4)C2)cc1 (stereo unspecified) | -0.74% (inactive) |
| CC(C)Nc1nc(NCCOc2ccccc2Cl)c2sccc2n1 | -1.08% (inactive) |
| O=C(CSc1nc2cccc(F)c2c(=O)n1-c1ccccc1)Nc1ccc2c(c1)CCC2 | 1.04% (inactive) |
| COc1ccc(/C=N/NC(=O)Nc2ccc3nsnc3c2)c(OC)c1 | 13.5% (active) |
| COc1ccccc1C(=O)COC(=O)COc1ccc(C#N)cc1 | -0.25% (inactive) |
| CCCC(=O)N1CCC1(C)C(=O)NCc1ccc(SC)cc1 (stereo unspecified) | -2.08% (inactive) |
| COC(=O)C(C)Oc1ccc2c(c1)O/C(=C\c1cccc(Br)c1)C2=O (stereo unspecified) | 0.36% (inactive) |
| CCCNC(=O)C1(C)CCCN(C(=O)c2oc3ccccc3c2C)C1 (stereo unspecified) | -0.51% (inactive) |
| CS(=O)(=O)c1cccc(-c2ccc3nncn3c2)c1 | 0.6% (inactive) |
| CN1C[C@@H](CO)O[C@@H](n2cnc3c(N4CCN(CCO)CC4)ncnc32)C1 | -0.08% (inactive) |
| CCOC(=O)c1cc(=O)c2ccc(OCc3ccccc3)cc2o1 | -0.49% (inactive) |
| COc1cc(NC(=O)c2cncc(-c3ccc(C#N)cc3)c2)cc(C(=O)Nc2cccc(C(F)(F)F)c2)c1 | 2.04% (inactive) and 10.5% (active) |
| CCOCCC(=O)Nc1ccc2c(c1)c(=O)n(C)n2-c1ccc2ccccc2c1 | -1.1% (inactive) |
| CCCCc1ccc(S(=O)(=O)NC(=O)C2(C)CCN2C(=O)c2c(C)noc2C)cc1 (stereo unspecified) | -2.14% (inactive) |
| COc1ccc(C(C)(O)c2nc(-c3cc(F)cc(F)c3)cs2)cc1 (stereo unspecified) | 3.01% (inactive) |
